Reference: the supplement of paper PMC10849652
The full data set covers some 8,800 targets. This sample favours those with a hit. About 0.5% of all pairs of compound and target were hits.

Legend:
Assay in all cases: log2 fold change, soluble protein after heating vs DMSO (PISA); higher = thermal stabilisation; K562 lysate, 10 uM; active = over 0.2 and 3.5 SD of the protein, either way, in both replicates (recomputed)
[1] = compound: C=CC(=O)N1CCC[C@@H](n2nc(-c3ccc(Oc4ccccc4)cc3)c3c(N)ncnc32)C1 [ibrutinib]
Procedure, shortened: (§1)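 Quantification was by TMTpro 16plex LC-MS/MS with equalised channel sums, applied to the supernatant after 21,000xg for 90 min. Samples were crude K562 extract at 1 mg/mL protein in PBS pH 7.4 with 1 mM MgCl2, treated with 10 μM compound for 30 min, heated for 3 min across 48°C-58°C, pooled and brought to 0.5% NP-40 at 4°C. Values are log-two fold changes in thermal stability relative to solvent controls, from duplicates.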

[2] = compound: CC(=O)c1cnc2ccc(-c3cc(Cl)c(O)c(Cl)c3)nc2c1N[C@H]1CC[C@H](CN(C)C)CC1
Procedure, shortened: as §1

[3] = compound: CC(C)(C)Cn1c(N)nc2ccc(-c3[nH]c(C(C)(C)C)nc3-c3ccc(F)cc3)nc21 [ralimetinib]
Procedure, shortened: as §1

[4] = compound: CC(C)(O)CC(=O)NCCn1ccc2ncnc(Nc3ccc(Oc4cccc(C(F)(F)F)c4)c(Cl)c3)c21
Procedure, shortened: as §1

[5] = compound: CC(C)C1=C2N=C(C=C(N2N=C1)NCC3=CC=CC=C3)NCCCCCCN
Procedure, shortened: as §1

[6] = compound: CC1=C(C(CC(=O)N1)C2=CC=C(C=C2)C(F)(F)F)C(=O)NC3=C(C=C4C(=C3)C=NN4)F
Procedure, shortened: as §1

[7] = compound: CC1=C(C2=C(C=C1)C(=O)C3=CC=CC=C3N2CCCN)C
Procedure, shortened: as §1

[8] = compound: CC1=C(C=C(C=C1)NC(=O)C2=CC(=CC=C2)C(C)(C)C#N)NC3=CC4=C(C=C3)N=CN(C4=O)C
Procedure, shortened: as §1

[9] = compound: CC1=C(C=C(C=C1)NC(=O)C2=CC(=CC=C2)N(C)C)NC(=O)C3=CC=C(C=C3)O
Procedure, shortened: as §1

[10] = compound: CC1=CC=C(C=C1)SC2=C3C=C(SC3=CN=C2)C(=O)N
Procedure, shortened: as §1

[11] = compound: CCCS(=O)(=O)Nc1ccc(F)c(C(=O)c2c[nH]c3ncc(-c4ccc(Cl)cc4)cc23)c1F [vemurafenib]
Procedure, shortened: as §1

[12] = compound: CCCS(=O)(=O)Nc1ccc(F)c(C(=O)c2c[nH]c3ncc(Cl)cc23)c1F
Procedure, shortened: as §1

[13] = compound: CCN(CCCOc1ccc2c(Nc3cc(CC(=O)Nc4cccc(F)c4)[nH]n3)ncnc2c1)CCOP(=O)(O)O [barasertib]
Procedure, shortened: as §1

[14] = compound: CC[C@@H]1C(=O)N(C)c2cnc(Nc3ccc(C(=O)NC4CCN(C)CC4)cc3OC)nc2N1C1CCCC1
Procedure, shortened: as §1

[15] = compound: CC[C@@H]1C(=O)N(C)c2cnc(Nc3ccc(C(=O)N[C@H]4CC[C@H](N5CCN(CC6CC6)CC5)CC4)cc3OC)nc2N1C(C)C [volasertib]
Procedure, shortened: as §1

[16] = compound: CCn1c(C(=O)N(C2CC2)C2CC2)cc2c3c(ncn3C)c(Nc3cc(C)n(C)n3)nc21
Procedure, shortened: as §1

[17] = compound: CCn1cc(-c2ccnc3[nH]c(-c4cccc(CN(C)C)c4)cc23)c(-c2ccc(NC(=O)N(C)C)cc2)n1
Procedure, shortened: as §1

[18] = compound: CN1CCC(CNc2ccc3ncc(-c4cccc(OC(F)(F)F)c4)n3n2)CC1
Procedure, shortened: as §1

[19] = compound: CN1CCN(CCOc2cc(OC3CCOCC3)c3c(Nc4c(Cl)ccc5c4OCO5)ncnc3c2)CC1 [saracatinib]
Procedure, shortened: as §1

[20] = compound: CN1CCN(c2nc(C3=C(c4c[nH]c5ccccc45)C(=O)NC3=O)c3ccccc3n2)CC1 [sotrastaurin]
Procedure, shortened: as §1

Measured: log2 fold change

STOML2 (UniProt Q9UJZ1)
Chain of UniProt Q9UJZ1 (Q9UJZ1 whole entry, looked up): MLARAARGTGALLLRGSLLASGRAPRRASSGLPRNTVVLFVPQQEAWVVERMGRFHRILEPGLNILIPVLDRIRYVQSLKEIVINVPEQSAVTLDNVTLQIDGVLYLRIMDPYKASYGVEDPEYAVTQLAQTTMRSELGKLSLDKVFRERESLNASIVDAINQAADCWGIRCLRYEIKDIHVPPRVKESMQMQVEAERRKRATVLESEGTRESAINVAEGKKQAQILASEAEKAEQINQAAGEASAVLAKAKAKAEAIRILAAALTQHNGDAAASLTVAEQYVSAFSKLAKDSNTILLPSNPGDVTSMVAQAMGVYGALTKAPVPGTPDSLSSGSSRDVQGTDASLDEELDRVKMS
inactive: [1] 0.017 | [2] -0.012 | [3] -0.015 | [4] -0.028 | [5] 0.033 | [6] -0.025 | [7] -0.04 | [8] 0 | [9] 0.002 | [10] -0.006 | [11] 0.026 | [12] 0.009 | [13] 0.115 | [14] 0.043 | [15] 0.033 | [16] -0.015 | [17] 0.111 | [18] -0.047 | [19] -0.01 | [20] -0.002

SMC6 (UniProt Q96SB8)
Chain of UniProt Q96SB8 (Q96SB8 whole entry, looked up): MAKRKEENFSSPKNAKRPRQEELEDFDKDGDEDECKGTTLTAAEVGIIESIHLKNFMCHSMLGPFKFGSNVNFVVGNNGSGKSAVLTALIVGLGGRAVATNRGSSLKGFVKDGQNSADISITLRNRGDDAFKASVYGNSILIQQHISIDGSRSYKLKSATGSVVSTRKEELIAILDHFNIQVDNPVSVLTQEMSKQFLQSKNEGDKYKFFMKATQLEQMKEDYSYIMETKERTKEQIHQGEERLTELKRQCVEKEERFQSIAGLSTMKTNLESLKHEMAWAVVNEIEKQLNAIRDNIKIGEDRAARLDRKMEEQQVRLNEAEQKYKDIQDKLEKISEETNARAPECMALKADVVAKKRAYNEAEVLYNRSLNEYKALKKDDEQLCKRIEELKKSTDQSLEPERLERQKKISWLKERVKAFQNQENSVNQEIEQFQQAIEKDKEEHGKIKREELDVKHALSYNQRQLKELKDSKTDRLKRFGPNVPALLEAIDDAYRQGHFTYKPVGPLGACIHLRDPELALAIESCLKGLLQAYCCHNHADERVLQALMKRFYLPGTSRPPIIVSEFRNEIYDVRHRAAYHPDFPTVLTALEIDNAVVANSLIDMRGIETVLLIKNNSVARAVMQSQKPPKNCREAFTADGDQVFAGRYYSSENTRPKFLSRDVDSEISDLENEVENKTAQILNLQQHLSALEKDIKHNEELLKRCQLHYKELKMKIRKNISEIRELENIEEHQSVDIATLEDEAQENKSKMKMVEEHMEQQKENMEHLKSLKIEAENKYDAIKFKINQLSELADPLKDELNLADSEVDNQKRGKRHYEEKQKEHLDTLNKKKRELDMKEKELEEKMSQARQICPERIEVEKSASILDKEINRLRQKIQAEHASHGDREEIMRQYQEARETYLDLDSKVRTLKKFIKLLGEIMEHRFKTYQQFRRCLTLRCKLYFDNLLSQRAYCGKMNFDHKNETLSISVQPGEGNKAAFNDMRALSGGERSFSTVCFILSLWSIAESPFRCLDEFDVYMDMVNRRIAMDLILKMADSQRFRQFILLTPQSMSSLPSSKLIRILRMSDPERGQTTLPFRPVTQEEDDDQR
inactive: [1] 0.021 | [2] -0.006 | [3] 0.005 | [4] -0.012 | [5] 0.023 | [6] 0.065 | [7] 0.006 | [8] 0.006 | [9] 0.001 | [10] -0.01 | [11] 0.044 | [12] 0.01 | [13] 0.014 | [14] 0.047 | [15] -0.031 | [16] 0.012 | [17] -0.036 | [18] 0.024 | [19] 0.046 | [20] 0.027

STK11IP (UniProt Q8N1F8)
Chain of UniProt Q8N1F8 (Q8N1F8 whole entry, looked up): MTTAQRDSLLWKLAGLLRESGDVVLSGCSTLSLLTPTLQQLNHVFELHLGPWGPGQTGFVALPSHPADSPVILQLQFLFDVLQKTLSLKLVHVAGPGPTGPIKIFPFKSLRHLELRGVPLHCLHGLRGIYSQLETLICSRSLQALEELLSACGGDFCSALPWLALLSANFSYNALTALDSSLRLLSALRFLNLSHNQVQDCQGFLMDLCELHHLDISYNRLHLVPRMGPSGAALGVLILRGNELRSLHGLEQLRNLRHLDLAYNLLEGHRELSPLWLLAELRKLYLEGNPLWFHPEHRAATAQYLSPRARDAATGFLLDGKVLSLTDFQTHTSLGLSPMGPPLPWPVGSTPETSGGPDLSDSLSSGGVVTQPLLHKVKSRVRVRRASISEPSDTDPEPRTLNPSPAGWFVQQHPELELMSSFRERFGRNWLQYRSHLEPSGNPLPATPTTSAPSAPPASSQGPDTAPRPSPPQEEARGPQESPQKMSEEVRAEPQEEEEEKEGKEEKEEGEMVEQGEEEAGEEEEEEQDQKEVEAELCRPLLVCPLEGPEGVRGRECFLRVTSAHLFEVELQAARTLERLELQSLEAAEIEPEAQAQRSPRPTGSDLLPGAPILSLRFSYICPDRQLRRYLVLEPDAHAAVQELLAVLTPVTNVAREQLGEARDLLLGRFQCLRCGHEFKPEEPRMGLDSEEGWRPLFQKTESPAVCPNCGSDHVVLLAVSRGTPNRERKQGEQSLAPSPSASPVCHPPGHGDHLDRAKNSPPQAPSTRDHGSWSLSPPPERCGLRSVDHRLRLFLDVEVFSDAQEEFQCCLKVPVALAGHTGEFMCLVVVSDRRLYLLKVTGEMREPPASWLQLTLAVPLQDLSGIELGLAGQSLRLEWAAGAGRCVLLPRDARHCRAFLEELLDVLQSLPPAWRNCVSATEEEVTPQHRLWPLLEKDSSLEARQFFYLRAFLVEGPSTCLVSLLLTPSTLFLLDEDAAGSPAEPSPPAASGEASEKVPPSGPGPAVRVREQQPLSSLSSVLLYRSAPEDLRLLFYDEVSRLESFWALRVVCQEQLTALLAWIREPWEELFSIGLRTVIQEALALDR
inactive: [1] -0.016 | [2] -0.024 | [3] 0.044 | [4] -0.055 | [5] 0 | [6] 0.046 | [7] 0.024 | [8] -0.009 | [9] 0 | [10] 0.015 | [11] -0.016 | [12] 0.018 | [13] -0.04 | [14] 0.075 | [15] -0.067 | [16] 0.002 | [17] 0.015 | [18] -0.072 | [19] 0.012 | [20] 0.016

SLC25A38 (UniProt Q96DW6)
Chain of UniProt Q96DW6 (Q96DW6 whole entry, looked up): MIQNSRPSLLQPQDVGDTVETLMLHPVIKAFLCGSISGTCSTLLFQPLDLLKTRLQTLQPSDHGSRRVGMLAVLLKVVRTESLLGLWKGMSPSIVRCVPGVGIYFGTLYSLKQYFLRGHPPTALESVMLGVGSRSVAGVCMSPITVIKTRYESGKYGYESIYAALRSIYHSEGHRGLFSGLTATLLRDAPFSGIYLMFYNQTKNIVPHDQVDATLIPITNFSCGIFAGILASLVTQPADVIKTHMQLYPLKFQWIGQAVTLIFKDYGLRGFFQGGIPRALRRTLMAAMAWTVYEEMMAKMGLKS
inactive: [1] 0.061 | [2] -0.108 | [3] -0.074 | [4] -0.003 | [5] -0.114 | [6] -0.153 | [7] -0.437 | [8] 0.002 | [9] 0.115 | [10] 0.04 | [11] 0.037 | [12] 0.013 | [13] -0.005 | [14] 0.209 | [15] 0.012 | [16] 0.015 | [17] -0.055 | [18] 0.067 | [19] -0.127 | [20] 0.07

SMAP2 (UniProt Q8WU79)
Chain of UniProt Q8WU79 (Q8WU79 whole entry, looked up): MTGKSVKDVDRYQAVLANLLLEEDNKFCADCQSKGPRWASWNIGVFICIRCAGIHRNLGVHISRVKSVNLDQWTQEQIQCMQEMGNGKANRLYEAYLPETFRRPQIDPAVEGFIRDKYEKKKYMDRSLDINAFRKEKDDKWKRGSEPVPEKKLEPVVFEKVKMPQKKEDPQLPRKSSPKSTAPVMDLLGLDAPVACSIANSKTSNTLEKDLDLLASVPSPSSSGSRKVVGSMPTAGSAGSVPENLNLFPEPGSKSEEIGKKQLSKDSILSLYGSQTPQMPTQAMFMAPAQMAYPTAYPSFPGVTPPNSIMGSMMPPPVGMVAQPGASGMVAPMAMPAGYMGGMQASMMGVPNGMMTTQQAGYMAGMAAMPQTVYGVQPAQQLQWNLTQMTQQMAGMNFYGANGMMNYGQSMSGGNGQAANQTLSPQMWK
inactive: [1] -0.008 | [2] -0.008 | [3] -0.015 | [4] -0.01 | [5] 0.024 | [6] 0.034 | [7] 0.019 | [9] -0.015 | [10] 0.002 | [11] -0.043 | [12] 0.011 | [13] 0.013 | [14] 0.047 | [15] -0.02 | [16] 0.012 | [17] 0.043 | [18] -0.001 | [19] 0.044 | [20] -0.027
active: [8] -0.286

SNRPD2 (UniProt P62316)
Chain of UniProt P62316 (P62316 whole entry, looked up): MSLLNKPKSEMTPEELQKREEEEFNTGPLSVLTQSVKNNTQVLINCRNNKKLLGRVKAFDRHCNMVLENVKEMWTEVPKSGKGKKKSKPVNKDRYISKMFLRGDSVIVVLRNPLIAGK
inactive: [1] -0.028 | [2] -0.033 | [3] -0.018 | [4] -0.041 | [5] 0.007 | [6] -0.011 | [7] 0.016 | [8] 0.01 | [9] 0.015 | [10] -0.005 | [11] -0.008 | [12] -0.019 | [13] 0.001 | [14] 0.058 | [15] 0.033 | [16] 0.018 | [17] -0.083 | [18] 0.051 | [19] -0.021 | [20] 0.011

SKA1 (UniProt Q96BD8)
Chain of UniProt Q96BD8 (Q96BD8 whole entry, looked up): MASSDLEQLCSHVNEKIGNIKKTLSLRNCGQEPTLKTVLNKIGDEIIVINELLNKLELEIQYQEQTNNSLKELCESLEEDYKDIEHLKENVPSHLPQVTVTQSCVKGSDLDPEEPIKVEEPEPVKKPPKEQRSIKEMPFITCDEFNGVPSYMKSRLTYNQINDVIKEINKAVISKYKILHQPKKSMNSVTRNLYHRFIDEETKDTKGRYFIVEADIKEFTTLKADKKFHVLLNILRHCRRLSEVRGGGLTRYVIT
inactive: [1] 0.002 | [2] 0.033 | [3] -0.023 | [4] -0.017 | [5] 0.044 | [6] 0.014 | [7] 0.066 | [8] -0.017 | [9] 0.033 | [10] 0.007 | [11] -0.004 | [12] -0.01 | [13] -0.017 | [15] -0.121 | [16] 0.003 | [17] -0.167 | [18] 0.021 | [19] 0.071 | [20] 0.066
active: [14] -0.234

SLC29A2 (UniProt Q14542)
Chain of UniProt Q14542 (Q14542 whole entry, looked up): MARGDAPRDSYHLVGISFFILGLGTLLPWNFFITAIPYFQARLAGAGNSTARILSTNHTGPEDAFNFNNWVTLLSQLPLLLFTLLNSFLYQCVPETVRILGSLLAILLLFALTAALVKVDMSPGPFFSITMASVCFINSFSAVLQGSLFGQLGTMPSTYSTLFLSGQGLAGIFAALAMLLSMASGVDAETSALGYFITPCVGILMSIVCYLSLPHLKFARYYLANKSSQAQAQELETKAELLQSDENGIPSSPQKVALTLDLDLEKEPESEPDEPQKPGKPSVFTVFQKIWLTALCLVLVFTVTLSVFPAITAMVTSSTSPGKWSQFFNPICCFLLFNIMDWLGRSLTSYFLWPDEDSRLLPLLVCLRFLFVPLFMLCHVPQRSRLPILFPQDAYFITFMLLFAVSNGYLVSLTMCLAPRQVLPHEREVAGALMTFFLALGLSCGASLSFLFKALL
active: [17] -0.729
inactive: [1] 0.035 | [2] 0.045 | [3] 0.082 | [4] -0.036 | [5] 0.043 | [6] -0.001 | [7] -0.011 | [8] 0.041 | [9] 0.072 | [10] 0.006 | [11] 0.003 | [12] 0.012 | [13] 0.029 | [14] 0.049 | [15] -0.041 | [16] -0.079 | [18] 0.206 | [19] -0.004 | [20] 0.013
